Bioassay records: PubChem BioAssay, several laboratories
Hits are enriched below; roughly 3.9% of the tested compounds scored in any of these assays.
BoNT A protease = BoNT A light chain protease inhibition; multiplex microsphere protease substrate cleavage, flow cytometry; inhibition, % at 10 µM; actives 0.17% (n = 360,000); AID 588499
MazF activator = increases E. coli MazEF RNase cleavage of RNA | P0AE70 | FAM/BHQ RNA-DNA oligo cleavage fluorescence, 5 h | activation, % at 20 µM | actives 0.32% (n = 350,000) | AID 504720; in the data active = activation above about 50%
BoNT-F LC inh = inhibitors of Botulinum neurotoxin F light chain protease; inhibition, % at 10 µM; actives 0.22% (n = 360,000); Multiplex microsphere protease cleavage assay, flow cytometry; AID 588497; in the data active = inhibition above about 35%, passing the limit was not always enough; inconclusive = no clear call, values can overlap the other calls
Bead autofluor = compound fluorescence in toxin protease inhibitor counterscreen | compound autofluorescence counterscreen, microsphere flow cytometry; active compounds read high | fluorescence intensity (concentration not given with the values) | actives 3.1% (n = 360,000); in the data active = fluorescence intensity above about 16000; inconclusive = no clear call, values can overlap the other calls
BH1578 lux ind = quorum light induction in luxS cqsA deficient V. cholerae; V. cholerae BH1578 lux reporter, luminescence, 6 h; AID 588436; actives 0.16% (n = 350,000); activation, % at 18.7 µM; in the data active = activation mostly above about 9.7%, no sharp cut-off; inconclusive = no clear call, values can overlap the other calls; inactive = mostly below about 3.7%
Anthrax LF inh2 = inhibitors of Bacillus anthracis lethal factor protease; multiplex microsphere protease cleavage assay, LF; inhibition, % at 10 µM; actives 0.12% (n = 360,000); AID 588501
Target sequence (P15917 whole entry, looked up): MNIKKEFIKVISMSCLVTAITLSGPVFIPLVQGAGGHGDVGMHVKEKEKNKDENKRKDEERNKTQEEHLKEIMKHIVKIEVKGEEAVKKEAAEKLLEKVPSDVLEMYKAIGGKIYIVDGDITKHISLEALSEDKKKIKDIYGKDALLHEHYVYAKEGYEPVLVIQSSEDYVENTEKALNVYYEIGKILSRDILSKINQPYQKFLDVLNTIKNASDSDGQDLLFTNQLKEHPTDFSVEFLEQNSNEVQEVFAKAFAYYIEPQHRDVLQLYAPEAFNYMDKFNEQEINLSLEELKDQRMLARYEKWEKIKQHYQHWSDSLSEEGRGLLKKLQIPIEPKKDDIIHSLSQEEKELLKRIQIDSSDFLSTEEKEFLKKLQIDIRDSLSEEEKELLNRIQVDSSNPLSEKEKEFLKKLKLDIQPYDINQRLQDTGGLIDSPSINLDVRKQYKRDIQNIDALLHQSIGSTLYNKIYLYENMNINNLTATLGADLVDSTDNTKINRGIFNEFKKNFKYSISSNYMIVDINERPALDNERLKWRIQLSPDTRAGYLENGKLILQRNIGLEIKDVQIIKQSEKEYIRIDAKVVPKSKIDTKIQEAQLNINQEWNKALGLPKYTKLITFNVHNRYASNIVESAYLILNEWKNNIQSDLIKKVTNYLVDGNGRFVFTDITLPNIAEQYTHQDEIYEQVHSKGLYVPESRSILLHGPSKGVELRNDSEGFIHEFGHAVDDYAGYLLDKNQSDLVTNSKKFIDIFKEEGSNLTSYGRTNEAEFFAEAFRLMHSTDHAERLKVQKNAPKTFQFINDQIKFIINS
Each line names hits and unclear results; the compound was inactive in the other large screens. Cut-off read from the data, not from the text of the source, unless noted: active = inhibition above about 30%; inconclusive = no clear call, values can overlap the other calls; inactive = below that.

CCCC(NC(=O)CCc1c(C)c2cc3c(-c4ccccc4)coc3cc2oc1=O)C(=O)O (centres undefined)	none
COc1cc(NC(=S)N2CCN(C/C=C/c3ccccc3)CC2)cc(OC)c1	none
COC(=O)c1ccc(CS(=O)(=O)c2ccccc2C)o1	BoNT A protease inconclusive, Bead autofluor 23513
Cc1ccc(S(=O)(=O)CC(O)CN2CCCC2=O)cc1 (centres undefined)	none (no result: BH1578 lux ind)
COc1ccc(-c2sc3ccc(-c4ccc5c(c4)OCO5)cc3c2-c2ccc(OC)nc2)cc1	none
CC1=NN(c2ccccc2)C(=O)/C1=C\N1CC(C)OC(C)C1 (centres undefined)	Bead autofluor 16159
COc1cccc(NC(=O)COC(=O)c2ccccc2C(=O)N2CCN(c3ccccc3)CC2)c1	none
CCOc1cc(/C=C2/C(=N)N3OC(C)=CC3=NC2=O)ccc1OCCOc1ccccc1	MazF activator 148.9
Cc1c(C(=O)c2ccc(F)cc2F)c2ccccn2c1CCC#N	none
O=C(CSc1nnc(Cc2ccccc2)n1Cc1ccco1)NC12CC3CC(CC(C3)C1)C2	BoNT A protease inconclusive, Bead autofluor 23614
Cc1[nH]c(=O)[nH]c1C(=O)CCCCC(=O)OCC(=O)Nc1ccccn1	BoNT-F LC inh 69.9
CC(=O)c1ccc(NC(=O)CN2CCCC2)cc1	BoNT-F LC inh inconclusive
CC(=O)Nc1ccc(NC(=O)N2CCCCC2)cc1	none
Cc1ccc(C)c(Cn2nnc3c(=O)[nH]c(C(=O)NCc4ccco4)nc32)c1	Bead autofluor 22656
COC(=O)C1CN(C(=O)COc2ccccc2)c2ccccc2O1 (centres undefined)	none
COc1ccc(NC(=O)C(C)N2c3cccc4cccc(c34)S2(=O)=O)cc1 (centres undefined)	Bead autofluor 22225
CCOc1ccc(S(=O)(=O)NN2Cc3ccccc3C2=N)cc1	none (no result: BH1578 lux ind)
COc1ccc(CNc2nc3c(c(=O)n(Cc4ccc(Cl)cc4)c(=O)n3C)n2C)cc1	Bead autofluor 16319
Nc1c(C(=O)Nc2ccc(Cl)c(C(=O)O)c2)sc2nc3c(cc12)CCCC3	none
COCCn1c(SCC(=O)Nc2nnc(C)s2)nnc1-c1cc2ccccc2cc1O	none
O=C(NCCC1=CCCCC1)C(=O)NCc1ccncc1	none
Cc1ccccc1NC(=O)C1c2cccc[n+]2CC(=O)N1c1c(C)cccc1C (centres undefined)	MazF activator 63
COc1ccc(S(=O)(=O)Nc2ccccc2C(=O)N2CCOCC2)cc1C	none
O=C(COC(=O)[C@H](Cc1ccccc1)NS(=O)(=O)c1ccccc1F)NC1CCCCC1	Bead autofluor 18375
Cc1ccccc1C(=O)N(C)[C@H]1C[C@H]2c3[nH]c4ccccc4c3CCN2C[C@H]1[C@H](C)O	none (no result: MazF activator, BH1578 lux ind)
COC(=O)c1ccccc1NC(=O)CN1CCC(NC(=O)c2ccccc2C)CC1	Bead autofluor 16191
O=C(Nn1cnnc1)c1cc2cc(Br)ccc2oc1=O	Bead autofluor 23909
N#C/C(=C\c1ccccn1)c1nc2ccccc2s1	MazF activator 66.7
Cc1cc(C)nc(NC(=O)c2cccc(Cl)c2)n1	Bead autofluor 22692
CCOc1ccc(N2CC(C(=O)Nc3ccc(S(=O)(=O)N4CCOCC4)cc3)CC2=O)cc1 (centres undefined)	BoNT A protease inconclusive, Bead autofluor 23130
CCCCc1ccc(NC(=O)CSc2nnc(CNC(=O)c3ccco3)o2)cc1	none
COc1cccc(-c2cc(C(=O)Nc3c(C)nn(Cc4ccccc4)c3C)no2)c1	none
O=C(NC1CCCCC1)C1CN(S(=O)(=O)c2ccccc2)CCN1S(=O)(=O)c1ccccc1 (centres undefined)	Bead autofluor 24405
COc1ccc(N2CCN(c3cc(C(=O)Nc4cc(OC)c(OC)c(OC)c4)ncn3)CC2)cc1OC	none (no result: MazF activator)
NC(=O)c1nnsc1Sc1c(C(N)=O)nnn1-c1cccc(N)c1	none
CCC(C(=O)N1CCOCC1)n1nc(C)c2sc3ccccc3c2c1=O (centres undefined)	none
CN(C)S(=O)(=O)N1CCN(c2ccc(Cl)cc2)CC1	Bead autofluor 16470
COc1ccc(N2C(=O)C3C4C=CC(C5CC45)C3C2=O)c([N+](=O)[O-])c1 (centres undefined)	BH1578 lux ind 16.7
COc1ccc(C(=O)c2nccc3ccccc23)cc1	none
CCN(CC)c1ccc(NC(=S)NC(=O)c2ccco2)cc1	none
O=C(O)c1ccc([N+](=O)[O-])c2c1C(=O)c1ccccc1C2=O	BoNT A protease inconclusive, BoNT-F LC inh inconclusive, Bead autofluor 20562
Cc1ccc2[nH]c(=O)c(CN(Cc3cccs3)Cc3nnnn3Cc3ccccc3)cc2c1	none
CCOC(=O)/C=c1\s/c(=C\c2c(OC)ccc3ccccc23)c(=O)n1CC(=O)NCC1CCCO1 (centres undefined)	MazF activator active, Bead autofluor 16857
CCOc1ccc(S(=O)(=O)N(CC)CC(=O)NC2CC2)cc1	none
CCCN(CC(=O)Nc1ccccc1C)C(=O)C1CCN(S(=O)(=O)c2ccc(C)c(C)c2)CC1	none
CC(CNC(=O)CCS(=O)(=O)c1cc2c(cc1Cl)NC(=O)CO2)c1ccccc1 (centres undefined)	none
Cn1c(SCC(=O)c2ccccc2)nnc1-c1ccc(O)cc1	Bead autofluor 20320
Cc1ccc(NC(=O)CSCC(=O)Nc2cccc(S(=O)(=O)N3CCCCCC3)c2)cc1	none
Oc1ccc(N=Nc2nc(-c3ccccc3)c(-c3ccccc3)[nH]2)cc1	MazF activator 126
Cc1cccc(OC(C)C(=O)N2CCCc3ccccc32)c1 (centres undefined)	none
O=C(COC(=O)/C=C/c1ccc(OC(F)F)cc1)Nc1cccc(S(=O)(=O)N2CCOCC2)c1	none
CN(c1ccccc1)S(=O)(=O)c1cccc(NC(=O)C2CCCO2)c1 (centres undefined)	none
COCCn1c(SCC(=O)Nc2sc(C)c(C)c2C#N)nnc1-c1ccc(OC)cc1	Bead autofluor 22774
C=COCCn1c(C)c(C(=O)OCC)c2cc(O)ccc21	BoNT A protease inconclusive, Bead autofluor 21557
O=C(NCCC1=CCCCC1)c1cnc2n(c1=O)CCS2	Bead autofluor 24855
CN1C(=O)c2ccc(Oc3ccccc3)cc2C1=O	BoNT-F LC inh inconclusive
CC(=O)N[C@@H](C)C(=O)OC(C)C(=O)Nc1cccc([N+](=O)[O-])c1 (some centres undefined)	none
Cn1c(=O)c2c(nc(N/N=C/c3cccnc3)n2Cc2ccc(F)cc2)n(C)c1=O	BoNT A protease inconclusive, BoNT-F LC inh inconclusive
CCCCCC1NC(=O)NC1CCCCCC(=O)O (centres undefined)	Bead autofluor 18045
O=C(CCNS(=O)(=O)c1ccc(Cl)cc1)NCc1ccccn1	Bead autofluor 17910
Cc1cc(Nc2ccc3c(c2)OCCO3)n2ncnc2n1	Bead autofluor 22455
CCOC(=O)CN1C(=O)CSc2ccccc21	Bead autofluor 24381
CC1CCCCN1C(=O)c1cc(-c2ccc(Cl)c(Cl)c2)on1 (centres undefined)	BoNT A protease inconclusive, Bead autofluor 22609
Cc1ccc(-c2nn(C)c(=O)c3ccccc23)cc1CO	BH1578 lux ind 17
COc1ccccc1/C=C/C(=O)c1ccc(Cl)cc1	Bead autofluor 24068
COc1ccc(C(=O)[C@@H]2CC[C@](C)(C(=O)O)C2(C)C)cc1	none
COc1ccccc1Nc1nnc(SCC(=O)N2CCCC2)s1	BoNT A protease inconclusive, Bead autofluor 23377
Cc1cccc(OCC(=O)NS(=O)(=O)c2ccc(Br)cc2)c1	none
Cc1cc(C(=O)COC(=O)C2=NNC(=O)CC2)c(C)n1-c1cccc(C(F)(F)F)c1	Bead autofluor 17667
